# HCV inhibitor: inhibitors of hepatitis C virus infection. Potency, µM (doses to about 41.8 µM), inactives show at the highest dose activity change, negative = inhibition, hits mostly inhibitors. AID 651820. 3.4% of 340,000 active. Huh7.5.1 HCVcc-Cre infection, luciferase reporter, 44 h
#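 Infectious HCV cell culture screen: compound-treated cells (1,000/well, pre-plated 4 h) are infected with HCVcc-Cre at roughly 0.5 moi and grown 44 h. Infection is quantified by luciferase signal after 15 min substrate incubation at room temperature.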
# Pf growth 96h: P. falciparum growth inhibition at 96 hours; 6.9% of 320,000 active; Potency, µM (doses to about 28.7 µM), for the others: top-dose activity change, negative = inhibition, usual class: inhibitors; P. falciparum luciferase reporter growth, 96 h
#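 Two-generation exposure (96 h) targets delayed-death phenotype. Reporter parasites carrying integrated firefly luciferase, in red cells at 2% hematocrit and 0.05% parasitemia final, kept at 37 C, 5% CO2; luminescence loss indicates inhibition.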
# AMA1-RON2 inh: disrupts binding of P. falciparum AMA1 to RON2. 0.2% of 360,000 active. AID 720542. AlphaScreen AMA1-biotinylated RON2 peptide binding. Potency, µM (series often up to 58.2 µM), for the others: at the highest dose activity change, negative = inhibition, actives largely listed as inhibitors;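 also: 0% = vehicle wells and -100% = peptide control; nearly all actives have a fitted effect of over 45% in size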
#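 AMA1 (3D7) with his tag at 25 nM final met compounds first, then biotinylated RON2 peptide at 25 nM; detection used donor plus acceptor beads, 10 µg/mL apiece, read by AlphaScreen after 30 min at room temperature.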
# AmpC no deterg: blocks E. coli AmpC beta-lactamase in detergent-free assay; P00811; AmpC nitrocefin hydrolysis, absorbance 480 nm, 0.0001% Triton; Potency, µM (highest dose often 57.1 µM), without a hit: at the highest dose activity change, negative = inhibition, hits mostly inhibitors; 0.52% of 330,000 active; AID 485341;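 also: plate controls were no compound for no effect and no enzyme for full effect; nearly all actives have a fitted effect of over 20% in size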
# Target sequence (P00811 whole entry, looked up): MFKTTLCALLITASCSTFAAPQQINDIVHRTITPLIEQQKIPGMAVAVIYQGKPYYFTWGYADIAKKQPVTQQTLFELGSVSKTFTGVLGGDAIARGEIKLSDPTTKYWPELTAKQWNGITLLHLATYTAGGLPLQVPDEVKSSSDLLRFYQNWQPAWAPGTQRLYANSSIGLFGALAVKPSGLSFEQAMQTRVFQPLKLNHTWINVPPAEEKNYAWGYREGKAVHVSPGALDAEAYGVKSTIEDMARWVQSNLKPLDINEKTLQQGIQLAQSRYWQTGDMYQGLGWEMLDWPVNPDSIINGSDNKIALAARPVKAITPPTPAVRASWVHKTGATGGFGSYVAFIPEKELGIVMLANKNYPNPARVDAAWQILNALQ
#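 20 mM phosphate pH 7.0 + 0.01% (detergent screen) or 0.0001% Triton X-100; 5.3 nM AmpC reagent; cpd preinc 15 min RT; nitrocefin (800 uM stock) to start; A480 q20 s × 4 min; Activity was normalised to no-enzyme and no-compound control wells.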
# AmpC detergent: blocks E. coli AmpC beta-lactamase in detergent assay; AmpC hydrolysis of nitrocefin, absorbance 480 nm, 0.01% Triton; Potency, µM (series often up to 114 µM), without a hit: top-dose activity change, negative = inhibition, actives largely listed as inhibitors; 0.041% of 370,000 active;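 also: 0% = no-compound wells and -100% = no-enzyme wells; nearly all actives have a fitted effect of over 25% in size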
#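 20 mM phosphate pH 7.0 + 0.01% (detergent screen) or 0.0001% Triton X-100; 5.3 nM AmpC reagent; cpd preinc 15 min RT; nitrocefin (800 uM stock) to start; A480 q20 s × 4 min; Activity was normalised to no-enzyme and no-compound control wells.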
# Pf growth 48h: P. falciparum growth inhibition at 48 hours (one generation); P. falciparum luciferase growth in erythrocytes, 48 h; Potency, µM (titrated, usually from 28.7 µM), without a hit: at the highest dose activity change, negative = inhibition, hits mostly inhibitors; 5.9% of 310,000 active
#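 First compound was added to culture medium, then infected red cells at 0.1% parasitemia and 2% hematocrit (final). After incubation at 37 C under 5% CO2, luciferase detection reagent was dispensed and light output recorded.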
# * hit, by the source's call; ? = inconclusive; / = not tested or not shown. Only some compounds are listed: those with a hit (about 11% of all), similar ones and a draw of the others. Calls follow the shape of the dose curve; as a rule, active = well fitted curve in the direction sought with a large enough effect; inconclusive = small, poorly fitted or top-dose-only effect, or another doubt; inactive = no such curve, though single readings can be large; an effect the other way counts as inactive or inconclusive. Unless noted, % is scaled to controls: 0 for no effect and ±100 for the full control effect; potency is read from the fitted curve at half-maximal effect.
SMILES,HCV inhibitor,Pf growth 96h,AMA1-RON2 inh,AmpC no deterg,AmpC detergent,Pf growth 48h
COc1ccc(-n2c(C)cc(/C=C3/SC(=S)N(C)C3=O)c2C)cc1,12%,0.33µM*,0%,-6%,-8%,41%
COc1ccc(NC(=O)CSCc2cc(=O)c3cc(Cl)ccc3[nH]2)cc1,/,/,/,/,5%,/
CCOc1ccc(-n2c(=O)c3c4c(sc3n(CC(=O)NC(C)CC)c2=O)CCCC4)cc1 (centres undefined),/,/,/,/,24%,/
O=C1CSC(c2cn(-c3ccccc3)nc2-c2cc3ccccc3oc2=O)N1Cc1ccco1 (centres undefined),?,?,1%,10%,?,10µM*
COc1cccc(N2CCN(C(=O)CN3CCSc4ccccc43)CC2)c1,/,/,/,/,3%,/
CCCc1nn2c(=O)cc(COC(=O)c3ccccc3NC(=O)c3cccs3)nc2s1,/,/,/,/,2%,/
Cc1ccccc1-n1c(=O)cc(NCc2ccc3c(c2)OCO3)[nH]c1=O,6%,?,-5%,-2%,-2%,9.3µM*
COc1ccc(-c2ccc(=O)n(CC(=O)Nc3cc(OC)ccc3OC)n2)cc1,/,/,/,/,1%,/
CN(C)/C=N/c1c(C#N)cnn1-c1ncnc2sc(-c3ccccc3)cc12,?,10µM*,13%,141%,-14%,?
CN(Cc1cnccn1)Cc1ccccc1OCC(O)CN1CCc2ccccc2C1 (centres undefined),-13%,14%,40%,41%,-4%,12µM*
CC1CC(=O)C2=C(C1)Nc1ccccc1SC2c1ccc(F)cc1 (centres undefined),3%,4.1µM*,6%,-39%,?,12µM*
COc1ccc(-c2cc(C(F)F)n3ncc(C(=O)N4CCN(C)CC4)c3n2)cc1,?,?,-7%,10%,-3%,-15%
CCc1c(O)cc2n(c1=O)-c1ccc(Cl)cc1C2(C)C,3%,-27%,-14%,-25%,?,12µM*
CCCCOC(=O)/C(C#N)=C/c1ccc(-c2ccc(Br)cc2)o1,/,/,/,/,3%,/
CCC(C)NC(=O)c1cnn(-c2cccc(F)c2)c1-n1cccc1 (centres undefined),/,/,/,/,1%,/
Cc1ccccc1NC(=O)NCCCN1CCCC1,-3%,2.3µM*,6%,-6%,2%,/
CCC(=O)C1=C(c2ccc(Cl)cc2)N(C(=O)CC)n2c(C)nnc2S1,/,/,/,/,-2%,/
CCCN(C(=O)CSc1nc2c(cnn2-c2ccccc2)c(=O)[nH]1)C1CCS(=O)(=O)C1 (centres undefined),1%,?,-15%,-15%,-10%,9.3µM*
CN(C)C(CNC(=O)c1cccc(S(=O)(=O)N(C)C)c1)c1ccccc1 (centres undefined),15%,/,13%,-17%,-8%,14%
O=C(Nc1cc2c3c(c1)CC(=O)N3CCC2)c1ccccc1Br,10µM*,49%,8%,-20%,-9%,-11%
COc1cc(/C=N/NC(=O)c2ccccn2)ccc1OC(=O)c1ccccc1Br,?,2.1µM*,32%,58%,?,44%
CCOc1cc(/C=C/C(=O)OCC(=O)NC2CCS(=O)(=O)C2)ccc1OCc1ccccc1 (centres undefined),13µM*,-5%,5%,113%,-2%,-29%
Cc1ccc(NC(=O)CSc2nc(-c3ccco3)nc3cc(=O)[nH]n23)cc1,/,/,/,/,-4%,/
COc1ccc(-c2nnc3sc(CCN4C(=O)c5ccccc5C4=O)nn23)cc1,18%,?,14%,18%,-14%,5.2µM*
CN1C(=O)N(C)C(=O)C2(Cc3cc([N+](=O)[O-])ccc3N3CCN(C(=O)c4ccccc4)CC32)C1=O (centres undefined),10%,21%,-1%,59%,-7%,?
Cc1ccc(NC(=O)CN(C)C(=O)Cn2ccsc2=N)cc1,-2%,14%,-8%,-14%,-1%,0%
